# Inconclusive results are not listed. A call without a number means that no potency is given here. Calls of active or inactive are those of the source. Unless noted, the call rests on the fitted dose curve; in most records, active means well fitted curve in the direction sought with a large enough effect; inconclusive means small, poorly fitted or top-dose-only effect, or another doubt; inactive means no such curve, though single readings can be large; an effect the other way counts as inactive or inconclusive.
# Assays:
# [1] = MultiTox-Fluor Cytotoxicity Assay - LYMP1-001 - Dead Cells (AID 946); conditions: LYMP1-001 lymphoblastoid cells, dead-cell protease fluorescence; series mostly up to 92.2 µM; further: potency means the concentration at half of the fitted maximal effect
# Procedure, shortened: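 In this qHTS, 15 uM tetraoctylammonium bromide defined 100% and DMSO defined basal activity. Lymphoblastoid cells (LYMP1-001, 2500 per well) received compound for 16 hr at 37 C before a fluorogenic dead-cell substrate readout at 485/520 nm.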
# [2] = MultiTox-Fluor Cytotoxicity Assay - LYMP1-001 - Live Cells (AID 947); conditions: LYMP1-001 lymphoblastoid cells, live-cell protease fluorescence viability; series mostly up to 92.2 µM; further: potency means the concentration at half of the fitted maximal effect
# [3] = Cell Viability - LYMP1-002 - Assay at 16 hr (AID 948); conditions: LYMP1-002 lymphoblastoid cell viability; series mostly up to 92.2 µM; further: potency means the concentration at half of the fitted maximal effect
# Procedure, shortened: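 LYMP1-002 human lymphoblastoid cells, 2500/well, were treated with compounds for 16 hr at 37 C in complete medium. Viability was read as intracellular ATP by CellTiter-Glo luminescence, and AC50 was derived from a Hill fit to concentration-response data.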
# [4] = MultiTox-Fluor Cytotoxicity Assay - LYMP1-002 - Live Cells (AID 955); conditions: LYMP1-002 lymphoblastoid live-cell protease fluorescence viability; series mostly up to 46.1 µM;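 further: cells exposed to compound for 16 hours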
# Procedure, shortened: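 Human lymphoblastoid LYMP1-002 cells, 2500/well, treated 16 h at 37 C in complete medium. Live-cell protease activity via GF-AFC fluorescence (Ex/Em 405/510) after 60 min reagent incubation; AC50 from Hill fits.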
# [5] = MultiTox-Fluor Cytotoxicity Assay - LYMP1-002 - Dead Cells (AID 960); conditions: LYMP1-002 lymphoblastoid cells, dead-cell protease fluorescence; series mostly up to 46.1 µM;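 further: cells exposed to compound for 16 h at 37 °C; nearly all actives have a fitted effect of over 60% in size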
# Procedure, shortened: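 Human lymphoblastoid LYMP1-002 cells, 2500/well, treated 16 h at 37 C; dead-cell protease cleavage of bis-AAF-R110 read by fluorescence (485/520); normalized to DMSO and 15 uM tetraoctylammonium bromide; AC50 from Hill fit.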
# [6] = MultiTox-Fluor Cytotoxicity Assay - LYMP1-003 - Dead Cells (AID 961); conditions: LYMP1-003 lymphoblastoid cells, dead-cell protease fluorescence; series mostly up to 92.2 µM;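 further: cells exposed to compound for 16 h at 37 °C; nearly all actives have a fitted effect of over 70% in size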; further: potency means the concentration at half of the fitted maximal effect
# Procedure, shortened: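 Acute toxicity is scored as increased dead-cell protease activity in human lymphoblastoid LYMP1-003 cells after 16 h compound exposure in complete culture medium. Activity is normalized to DMSO basal and 15 uM tetraoctylammonium bromide as full response.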
# [7] = MultiTox-Fluor Cytotoxicity Assay - LYMP1-003 - Live Cells (AID 962); conditions: LYMP1-003 lymphoblastoid cells, MultiTox-Fluor live-cell protease fluorescence; series mostly up to 92.2 µM;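 further: cells exposed to compound for 16 hours at 37 °C; cytotoxic hits lower the live-cell protease signal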
# Procedure, shortened: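 LYMP1-003 lymphoblastoid cells, 2500/well in complete medium, treated 16 h at 37 C; live-cell protease cleavage of GF-AFC read by fluorescence (Ex/Em 405/510) after 60 min reagent; AC50 from Hill fits of concentration-response.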
# [8] = Cell Viability - LYMP1-003 - Assay at 24 hr (AID 963); conditions: LYMP1-003 lymphoblastoid cell viability; series mostly up to 92.2 µM; further: potency means the concentration at half of the fitted maximal effect
# Procedure, shortened: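 Human lymphoblastoid LYMP1-003 cells, 2500/well, treated 24 h at 37 C in complete medium. Viability read as intracellular ATP by CellTiter-Glo luminescence after 30 min at room temperature; AC50 from Hill-equation fits of qHTS concentration-response.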
# [9] = biological target: Pyruvate kinase PKM (Homo sapiens) (UniProt P14618); assay: qHTS Assay for Activators of Human Muscle Pyruvate Kinase (AID 954; active means well fitted curve in the direction sought with a large enough effect, not every such curve was filed as active); conditions: purified human muscle pyruvate kinase, luciferase-coupled luminescence, 1 h; series mostly up to 57.5 µM
# Chain of Pyruvate kinase PKM (Homo sapiens) (P14618 whole entry, looked up): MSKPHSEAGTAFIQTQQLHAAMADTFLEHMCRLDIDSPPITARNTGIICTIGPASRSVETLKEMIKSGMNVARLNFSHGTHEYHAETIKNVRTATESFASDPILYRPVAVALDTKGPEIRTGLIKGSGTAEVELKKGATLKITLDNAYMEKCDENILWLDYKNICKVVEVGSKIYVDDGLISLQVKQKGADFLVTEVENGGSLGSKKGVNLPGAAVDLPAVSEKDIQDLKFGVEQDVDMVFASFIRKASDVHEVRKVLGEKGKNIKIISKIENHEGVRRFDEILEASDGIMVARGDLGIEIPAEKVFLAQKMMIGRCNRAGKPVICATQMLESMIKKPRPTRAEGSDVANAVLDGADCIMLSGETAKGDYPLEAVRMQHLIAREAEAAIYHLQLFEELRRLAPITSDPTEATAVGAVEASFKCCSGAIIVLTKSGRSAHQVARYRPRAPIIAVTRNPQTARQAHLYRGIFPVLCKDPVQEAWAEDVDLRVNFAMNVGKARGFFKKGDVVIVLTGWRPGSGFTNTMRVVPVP
# Procedure, shortened: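 Enzyme was run at intermediate activity so both inhibitors and activators could be detected. ATP formed from ADP and PEP by 0.1 nM human PKM2 during a 1 h room-temperature incubation was quantified by coupled luciferase luminescence.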
# [10] = biological target: Pyruvate kinase (Leishmania mexicana) (UniProt Q27686); assay: qHTS Validation Assay for Inhibitors of Leishmania Mexicana Pyruvate Kinase (AID 945); conditions: purified L. mexicana pyruvate kinase, enzyme activity, E451W mutant enzyme; series mostly up to 57.5 µM
# Chain of Pyruvate kinase (Leishmania mexicana) (Q27686 2-499 E452W): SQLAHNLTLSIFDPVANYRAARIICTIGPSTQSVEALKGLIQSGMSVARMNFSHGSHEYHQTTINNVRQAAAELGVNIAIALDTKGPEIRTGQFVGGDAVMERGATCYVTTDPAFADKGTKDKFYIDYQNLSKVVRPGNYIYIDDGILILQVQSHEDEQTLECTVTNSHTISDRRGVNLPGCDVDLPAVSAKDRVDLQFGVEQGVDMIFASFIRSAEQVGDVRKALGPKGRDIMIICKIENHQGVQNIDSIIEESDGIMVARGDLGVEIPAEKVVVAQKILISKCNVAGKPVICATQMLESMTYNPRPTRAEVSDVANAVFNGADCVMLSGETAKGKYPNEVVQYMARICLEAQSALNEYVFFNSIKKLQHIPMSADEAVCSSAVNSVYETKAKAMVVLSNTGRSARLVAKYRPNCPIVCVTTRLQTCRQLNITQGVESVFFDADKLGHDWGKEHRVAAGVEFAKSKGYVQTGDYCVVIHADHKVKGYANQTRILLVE
# Procedure, shortened: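 Read-out: luminescence from PKLight stop/detection reagent, data normalized to DMSO. Reaction: 0.2 nM E451W LmPYK, 0.5 mM PEP, 0.1 mM ADP, pH 7.2, 1 h room temperature.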
Structure (SMILES),Potency [1],Potency [2],Potency [3],outcome [4],outcome [5],Potency [6],outcome [7],Potency [8],outcome [9],outcome [10]
C[C@]12C[C@H](O)[C@H]3[C@@H](CCC4=CC(=O)CC[C@@]43C)[C@@H]1CC[C@@H]2C(=O)CO,inactive,inactive,inactive,inactive,inactive,inactive,inactive,inactive,,
CN(C)CCC=C1c2ccccc2CCc2ccccc21,,inactive,inactive,inactive,,,inactive,inactive,,
NC(=O)N/N=C/c1ccc([N+](=O)[O-])o1,inactive,inactive,inactive,inactive,inactive,inactive,inactive,,,
NC(=O)c1ncn([C@@H]2O[C@H](CO)[C@@H](O)[C@H]2O)n1,inactive,inactive,inactive,inactive,inactive,inactive,inactive,inactive,inactive,
Cc1cc(CC(=O)O)n(C)c1C(=O)c1ccc(Cl)cc1,inactive,inactive,inactive,inactive,inactive,inactive,inactive,inactive,,
CCCCOC(=O)c1ccc(O)cc1,inactive,inactive,inactive,inactive,inactive,inactive,inactive,inactive,,
Cc1cc2nc3c(=O)[nH]c(=O)nc-3n(C[C@H](O)[C@H](O)[C@H](O)CO)c2cc1C,39.8 µM (active),inactive,inactive,,inactive,39.8 µM (active),inactive,inactive,,
O=C1O[C@H]([C@@H](O)CO)C(O)=C1O,inactive,inactive,inactive,inactive,inactive,inactive,inactive,inactive,,
Cc1c(O)cccc1C(=O)N[C@@H](CSc1ccccc1)[C@H](O)CN1C[C@H]2CCCC[C@H]2C[C@H]1C(=O)NC(C)(C)C,31.6 µM (active),39.8 µM (active),50.1 µM (active),,,50.1 µM (active),,39.8 µM (active),,
[Cl][In]([Cl])[Cl],inactive,inactive,inactive,inactive,inactive,inactive,inactive,inactive,,
CCN(CC)CCOC(=O)C1(C2CCCCC2)CCCCC1,,,,,,,,,inactive,inactive
O=C1c2c(O)cccc2Cc2cccc(O)c21,inactive,inactive,inactive,inactive,,inactive,inactive,inactive,,
NCCNCCNCCN,inactive,inactive,inactive,inactive,inactive,inactive,inactive,inactive,,
CC(C)C(=O)c1c(C(C)C)nn2ccccc12,,,,,,,,,inactive,inactive
NCCNCCNCCNCCN,inactive,inactive,inactive,inactive,inactive,inactive,inactive,inactive,,
CC1(C)[C@@H]2CC[C@@]1(C)C(=O)C2,inactive,inactive,inactive,inactive,,inactive,inactive,inactive,,
CC12CCC(CC1)C(C)(C)O2,inactive,inactive,inactive,inactive,inactive,inactive,inactive,inactive,,
Oc1cccc(O)c1,inactive,,inactive,inactive,,inactive,inactive,inactive,,
CN(C)CCCN1c2ccccc2CCc2ccccc21,,,,,,,,,inactive,inactive
CCCCCCCCCCCCOS(=O)(=O)O,inactive,inactive,inactive,inactive,inactive,inactive,inactive,inactive,,
Cc1cc(N)c2ccccc2[n+]1CCCCCCCCCC[n+]1c(C)cc(N)c2ccccc21,,,,,,,,,inactive,inactive
C=Cc1c(C)c2cc3[nH]c(cc4nc(cc5nc(cc1[nH]2)C(C)=C5CCC(=O)O)C(CCC(=O)O)=C4C)c(C)c3C=C,,,,,,,,,inactive,inactive
Nc1ccc(S(=O)(=O)Nc2nccs2)cc1,inactive,inactive,inactive,inactive,,inactive,inactive,inactive,,
COc1ccccc1O,inactive,inactive,inactive,inactive,inactive,inactive,inactive,inactive,,

# Reference: PubChem BioAssay (NCATS)
